Records with an inconclusive call do not appear. Activity calls are given as the source filed them. Calls come from the whole dose curve.
Test: Confirmation and Secondary Assays for Modulators of Hemoglobin Beta Chain Splicing at IVS2 654 and 705 loci
Settings: HeLa beta-globin IVS2-654 splicing GFP reporter, 48 h
From the text: NIH Chemical Genomics Center [NCGC]
NIH Molecular Libraries Screening Centers Network [MLSCN]
PI Name: Dr. Ryszard Kole
Modulation of Alternative Splicing as Therapy
Abnormal splicing is associated with a number of diseases, including cancer and genetic diseases such as cystic fibrosis, muscular dystrophy and beta-thalassemia. Alteration of disease associated splicing patterns provides a promising target for treatment. […] Mutations in the second intron of the b-globin gene at positions 654 or 705 are clinically relevant and cause mis-splicing which results in an out of frame gene product.
EGFP-654 HeLa Cells as screen system.
(§1) HeLa cell lines were stably transfected with a construct in which the EGFP (enhanced green fluorescent protein) cDNA was interrupted by the second intron of the beta-globin gene (IVS2-654). The ISV2 intron contains mutations which cause mis-splicing of EGFP and premature termination of EGFP which results in a nonfluorescent protein product. […] Expression of the transgene was driven by the CMV promoter. We concluded that a low molecular weight compound, which restored correct splicing of intron 2 would also generate functional EGFP protein, resulting in a fluorescent signal. Thus, the HeLa cells that express the EGFP-654 construct can be used for high throughput screening of a chemical library.
EGFP-705 HeLa Cells as screen system.
as §1, with “(IVS2-705).” for “(IVS2-654).”, “EGFP-705” for “EGFP-654”, “validation of splice site specificity of compounds identified in primary” for “high throughput”, “the ISV2 654 construct.” for “a chemical library.”
NCGC Assay Protocol Summary:
Confirmatory Screening. Freshly thawed HeLa EGFP-654 or EGFP-705 cells were seeded in 5 ul of optimem media (Invitrogen) containing 2 % fetal calf serum (Hyclone) and 1x penicillin/streptomycin (Invitrogen) at a concentration of 500 cells per well in 1536-well plates. Cells were incubated overnight at 37C in 5% CO2. The next day, cells were treated with DMSO, 500 nM antisense ISV2 654 (or 705) PNA control oligo, or library compound and allowed to grow at 37C in 5% CO2 for 2 days. The PNA oligo blocked the mutation site in the intron and allowed proper (wild type) splicing to occur, resulting in full length EGFP expression and also allowed for optimization of the assay parameters. Plates were read in the Acumen Explorer (TTP Labtech) using 488 nm laser excitation and 500-520 nm emission PMT filter in a 1 x 8 uM capture mode, and were read immediately after compound pinning (beta-globin-654-gfp-0hr), at 24 hours (beta-globin-654-gfp-24hr and beta-globin-705-gfp-24hr), and at 48 hours (beta-globin-654-gfp-48hr and beta-globin-705-gfp-48hr). Fluorescnet objects ranging in size from 5 to 250 uM were measured and the total peak GFP intensity for each well was used for data analysis. Cell death was measured by quantitating protease release by sick and dying cells using Promega's luminescent Cytotox-Glo reagent. Cells were treated with 2ul of Cytotox- Glo reagent incubated at room temperature for 5 minutes and read in the Viewlux plate reader with a 30 second integration time (beta-globin-654-protease-48hr and beta-globin-705-protease-48hr).
Keywords: Thalassemia, beta-thalassemia, beta-globin, EGFP, ISV2 654, ISV2 705, SSO, PNA, antisense, splicing, MLSMR, MLSCN, NIH Roadmap, qHTS, NCGC

Potency, active:
Nc1nc(=S)c2ncn([C@H]3O[C@@H](CO)[C@@H](O)[C@@H]3O)c2[nH]1 1260 nM, O=c1[nH]c(=O)n([C@@H]2O[C@H](CO)[C@@H](O)[C@H]2O)cc1F 3980 nM, Nc1nc(=S)c2[nH]cnc2[nH]1 1120 nM, Cn1cnc([N+](=O)[O-])c1Sc1ncnc2nc[nH]c12 2000 nM, OCC1OC(n2cnc3c(=S)nc[nH]c32)C(O)C1O (stereo not drawn) 1780 nM, CCn1c(C)nc([N+](=O)[O-])c1Sc1ncnc2nc[nH]c12 2000 nM, Nc1nc2n[nH]nc2c(=O)[nH]1 2510 nM, S=C1NC=NC2N=CNC12 (stereo not drawn) 1580 nM
